Experimental findings from patent US20100081621, “Crystal structure of the catalytic domain of the viral restriction factor APOBEC3G” (published 2010) are described below.

Sequence of APOBEC3G R313E/R320D (Q9HC16 whole entry R313E/R320D, one chain of several): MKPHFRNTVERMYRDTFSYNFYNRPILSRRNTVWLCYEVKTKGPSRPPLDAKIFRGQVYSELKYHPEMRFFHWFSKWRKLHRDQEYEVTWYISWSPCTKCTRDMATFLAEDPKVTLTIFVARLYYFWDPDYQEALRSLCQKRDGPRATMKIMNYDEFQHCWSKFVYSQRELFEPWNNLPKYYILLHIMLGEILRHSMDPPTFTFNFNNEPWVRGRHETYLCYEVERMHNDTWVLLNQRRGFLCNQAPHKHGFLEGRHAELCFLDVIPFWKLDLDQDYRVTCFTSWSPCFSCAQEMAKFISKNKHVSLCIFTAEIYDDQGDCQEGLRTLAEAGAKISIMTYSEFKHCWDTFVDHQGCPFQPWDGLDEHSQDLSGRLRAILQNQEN

This test addresses APOBEC3G R313E/R320D (Homo sapiens, UniProt Q9HC16 Q9HC16:1-384, R313E,R320D). As to the kind of experiment: FP; 5 mM MgCl2, 37 C. Conditions: tags: Sf9, pAcG2T; label: internal fluorescein-dT; ssDNA; [15 (fluorescein-dT)]. How it is done: Apo3G-DNA binding were monitored by changes in steady state fluorescence depolarization (rotational anisotropy). Reaction mixtures (70 μl), containing an F-labeled DNA ([…]) in buffer (50 mM HEPES, pH 7.3, 1 mM DTT and 5 mM MgCl₂) and varying concentration of 0 to 500 nM Apo3G, were incubated at 37° C. The sequence of the ssDNA is: tta gat gag tgt aa(FdT) gtg ata tat gtg tat. Rotational anisotropy was measured as described previously (Chelico et al., 2006). The fraction of DNA bound to protein was determined as described previously (Bertram et al., 2004).
For the sequence TTAGATGAGTGTAATGTGATATATGTGTAT, the binding signal is 77 % of wt.
